ClpP mod – qHTS Assay for Activators of ClpP; ATP-dependent Clp protease proteolytic subunit (Bacillus subtilis (strain 168)), P80244; purified B. subtilis ClpP, FRET peptide cleavage, 20 min; Potency, µM (top dose mostly 57.5 µM), for the others: at the highest dose activity change, negative = active; hit rate 1.9% among 340,000; active = well fitted falling curve with a large enough effect; inconclusive = small, poorly fitted or top-dose-only effect; inactive = no such curve, though single readings can be large or run the other way; note: potency is the fitted concentration of half-maximal effect; the source files actives as falling curves though it sought activators and does not explain the sign; nearly all actives have a fitted effect of over 65% in size
Target sequence (P80244 whole entry, looked up): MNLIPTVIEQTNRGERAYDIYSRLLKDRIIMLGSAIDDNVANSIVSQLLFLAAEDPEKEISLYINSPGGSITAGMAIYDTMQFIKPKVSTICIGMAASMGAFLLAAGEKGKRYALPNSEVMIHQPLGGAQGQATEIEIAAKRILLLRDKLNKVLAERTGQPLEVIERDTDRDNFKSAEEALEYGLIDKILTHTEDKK
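ClpP 10 microg/mL final, pH 8 Tris/KCl buffer with BSA, glycerol, Tween-20; compound pinned in; FRET-FV substrate; RT 20 min; Ex320/Em430; ΔFRET vs ADEP 5.8 microM, DMSO, no enzyme.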
DT40 TDP1 no CPT – qHTS for Inhibitors of human tyrosyl-DNA phosphodiesterase 1 (TDP1): qHTS in cells in absence of CPT; hit rate 15% among 420,000; DT40 Tdp1-/- hTDP1 cells, no CPT, ATP luminescence, 48 h; Potency, µM (highest dose often 46.2 µM), without a hit: at the highest dose activity change, negative = growth inhibition, usual class: inhibitors; note: potency is the fitted concentration of half-maximal effect; % is set by controls: 0 for no effect and ±100 for the full control effect; nearly all actives have a fitted effect of over 55% in size
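A cellular qHTS used chicken DT40 cells lacking endogenous Tdp1 but carrying stably transfected human TDP1. Compounds were applied without camptothecin, and cell growth kinetics were judged by ATP-dependent luminescence after ≥48 hr.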
DT40 TDP1 CPT – growth inhibition of DT40 Tdp1-/-;hTDP1 cells with camptothecin (screen for TDP1 inhibitors); hit rate 12% among 420,000; AID 686979; chicken DT40 Tdp1-/-;hTDP1 cells + 20 nM CPT, ATP luminescence, 48 h; Potency, µM (series often up to 46.2 µM), for inactives: at the top dose activity change, negative = growth inhibition, usual class: inhibitors; note: potency is the fitted concentration of half-maximal effect; % is set by controls: 0 for no effect and ±100 for the full control effect; nearly all actives have a fitted effect of over 55% in size
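Chicken DT40 Tdp1-/- cells complemented with human TDP1, 400 cells/well, exposed to compounds plus 20 nM camptothecin for at least 48 h at 37 C; viability read as ATP content by CellTiter-Glo luminescence.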
D3 ag – activates the human D3 dopamine receptor; D3R DiscoveRx beta-arrestin cells, luminescence, 90 min; AID 652048; hit rate 0.58% among 410,000; max activation, %; P35462; in the data active = max activation above about 30%; note: 0% is about no effect
Target sequence (P35462 whole entry, looked up): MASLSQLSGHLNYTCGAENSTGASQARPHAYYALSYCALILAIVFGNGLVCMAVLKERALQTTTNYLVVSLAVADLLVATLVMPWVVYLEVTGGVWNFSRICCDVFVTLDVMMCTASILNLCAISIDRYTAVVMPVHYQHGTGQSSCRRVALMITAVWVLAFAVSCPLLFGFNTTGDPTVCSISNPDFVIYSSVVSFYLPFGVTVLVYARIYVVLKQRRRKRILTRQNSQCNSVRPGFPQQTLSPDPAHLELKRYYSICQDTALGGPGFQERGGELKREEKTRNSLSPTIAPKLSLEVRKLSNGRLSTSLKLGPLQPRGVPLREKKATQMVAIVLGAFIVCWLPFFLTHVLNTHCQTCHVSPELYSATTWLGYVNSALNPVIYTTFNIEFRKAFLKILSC
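Agonist-mode cell screen: cells plated at 1500/well and incubated overnight at 37 °C, then exposed to library compounds for 90 min at 37 °C. Detection reagent was added for 30–60 min at room temperature, and luminescence was read.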
IL-1B inflam inh – blocks inflammasome-driven IL-1 beta release; hit rate 4.7% among 360,000; AID 743279; activity change, % at 57.5 µM; THP-1 LPS/ATP IL-1B secretion, AlphaLISA, 16 h; stronger effect = lower value; in the data active = activity change below about -50%; inconclusive = mostly about -30% to -49%; note: % is set by controls: 0 for no effect and ±100 for the full control effect
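THP-1 cells pretreated 1 hr with compounds (up to 57.5 uM final), then stimulated with LPS (250 ng/mL final) plus ATP (1.25 mM final); secreted IL-1B measured by AlphaLISA after 16 hr, decreased signal indicating inhibition.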
DRD3 antagonist – blocks the human D3 dopamine receptor; D3R cells, DiscoveRx beta-arrestin luminescence, antagonist mode; stronger effect = lower value; max response, negative = inhibition, %; hit rate 2.5% among 360,000; in the data active = max response below about -50%; inconclusive = no clear call, values can overlap the other calls; note: % is set by controls: 0 for no effect and ±100 for the full control effect
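Cells plated overnight at 1500 cells/well, then exposed to library compounds with dopamine controls for 90 minutes at 37 degrees C. DiscoveRx reagent added for 30–60 minutes at room temperature; luminescence read, quantitative HTS format.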
The depositor's hits bear a star. In the library only some 21% were active in any assay of this set; here they are far more common. Unless noted, calls come from the whole dose curve; as a rule, active = well fitted inhibition curve with a large enough effect; inconclusive = small, poorly fitted or top-dose-only effect; inactive = flat fitted curve, though single readings scatter.

Cc1ccc(NC(=O)C(C)OC(=O)c2ccc(NS(=O)(=O)c3ccc(F)c(F)c3)cc2)cc1 (centres undefined) was read as ClpP mod -2%, DT40 TDP1 no CPT inconclusive, DT40 TDP1 CPT inconclusive, D3 ag -1, IL-1B inflam inh inconclusive and DRD3 antagonist 14.
CCc1ccc(C(=O)COC(=O)C(Cc2ccccc2)NC(=O)C2CCC(C)CC2)cc1 (centres undefined) was read as ClpP mod 0%, DT40 TDP1 no CPT -23%, DT40 TDP1 CPT 1%, D3 ag 3, IL-1B inflam inh 0 and DRD3 antagonist -1.
`CC(=O)c1cccc(NC(=O)c2cc(C)nc3c2c(C)nn3-c2cccc(Cl)c2C)c1` gave ClpP mod 101%, DT40 TDP1 no CPT 18µM*, DT40 TDP1 CPT inconclusive and D3 ag 2.
`COc1cccc(NC(=S)NC(=O)/C=C/c2ccc(F)cc2)c1` gave ClpP mod 1%, DT40 TDP1 no CPT 18%, DT40 TDP1 CPT -1%, D3 ag 2, IL-1B inflam inh inconclusive and DRD3 antagonist -7.
`Cc1oc(-c2ccccc2F)nc1Cn1c(SCc2ccccc2F)nc2ccncc21` gave ClpP mod -26%, DT40 TDP1 no CPT 15µM*, DT40 TDP1 CPT inconclusive and D3 ag -19.
`Cc1ccc(C)c(CSc2ccc3nnc(-c4ccccn4)n3n2)c1` gave ClpP mod 0%, DT40 TDP1 no CPT inconclusive, DT40 TDP1 CPT inconclusive, D3 ag 6, IL-1B inflam inh -70* and DRD3 antagonist 2.
For CN(CCC#N)C(=O)COC(=O)c1cc(Cl)cc(Cl)c1N the results were DT40 TDP1 no CPT -2%, DT40 TDP1 CPT -19%, D3 ag -2, IL-1B inflam inh -5 and DRD3 antagonist 1.
For COc1ccccc1C1c2ccc3ccccc3c2Oc2ncn(CCCO)c(=N)c21 (centres undefined) the results were DT40 TDP1 no CPT 23µM*, DT40 TDP1 CPT 23µM*, D3 ag 4, IL-1B inflam inh -97* and DRD3 antagonist 1.
`O=C(NCCn1cc(SCc2ccccc2F)c2ccccc21)c1cccs1` gave ClpP mod -2%, DT40 TDP1 no CPT 21µM*, DT40 TDP1 CPT inconclusive and D3 ag -3.
Screening COC(=O)c1ccc(CSC(=N)N)o1 returned ClpP mod 4%, DT40 TDP1 no CPT inconclusive, DT40 TDP1 CPT 16µM*, D3 ag -27 and DRD3 antagonist 0.
Screening Cc1ccccc1CN1CCN(CC(=O)NCCCN2CCN(c3ccc(F)cc3)CC2)C1=O returned ClpP mod -5%, DT40 TDP1 no CPT 13µM*, DT40 TDP1 CPT 16µM*, D3 ag -17, IL-1B inflam inh inconclusive and DRD3 antagonist inconclusive.
Cc1ccc(C(=O)Nc2ccccc2N2CCOCC2)cc1S(=O)(=O)N1CCOCC1 was read as ClpP mod -1%, DT40 TDP1 no CPT -28%, DT40 TDP1 CPT inconclusive, D3 ag 2, IL-1B inflam inh -18 and DRD3 antagonist 1.
Screening CC(=O)Nc1ccc2c(c1)nc(C)n2Cc1ccccc1 returned ClpP mod 0%, DT40 TDP1 no CPT 1%, DT40 TDP1 CPT 10%, D3 ag -4, IL-1B inflam inh -6 and DRD3 antagonist -13.
O=C(NC1CCN(Cc2ccccc2)CC1)c1cccc(Br)c1 was read as ClpP mod 1%, DT40 TDP1 no CPT inconclusive, DT40 TDP1 CPT 16µM*, D3 ag -44, IL-1B inflam inh -25 and DRD3 antagonist -85*.
Screening Cc1ccc(OCC(=O)Nc2ccc(N3CCN(C(=O)c4ccco4)CC3)cc2)cc1C returned ClpP mod 2%, DT40 TDP1 no CPT inconclusive, DT40 TDP1 CPT inconclusive, D3 ag 11, IL-1B inflam inh -82* and DRD3 antagonist 6.
For CCOc1cccc(OCCOCCN2CCCC2)c1 the results were ClpP mod 1%, DT40 TDP1 no CPT -8%, DT40 TDP1 CPT -24%, D3 ag -17, IL-1B inflam inh -9 and DRD3 antagonist inconclusive.
Screening O=c1[nH]c(/C=C/c2ccccc2OC(F)F)nc2c1cnn2-c1ccccc1 returned ClpP mod 11µM*, DT40 TDP1 no CPT inconclusive, DT40 TDP1 CPT -19%, D3 ag 0, IL-1B inflam inh 23 and DRD3 antagonist 9.
`S=C(NCCc1ccccc1)N1CCN(C(c2ccccc2)c2ccccc2)CC1` gave ClpP mod -2%, DT40 TDP1 no CPT 16µM*, DT40 TDP1 CPT 12µM*, D3 ag -24, IL-1B inflam inh -2 and DRD3 antagonist 0.
CCC1c2ccc(C)n2CCN1C(=O)Nc1ccccc1C(=O)OC (centres undefined) was read as ClpP mod 35µM*, DT40 TDP1 no CPT inconclusive, DT40 TDP1 CPT inconclusive, D3 ag 2, IL-1B inflam inh -7 and DRD3 antagonist 2.
For O=C1CN(C(=O)COC(=O)c2cc(Cl)ccc2[N+](=O)[O-])c2ccccc2N1 the results were ClpP mod -3%, DT40 TDP1 no CPT inconclusive, DT40 TDP1 CPT -7%, D3 ag -8, IL-1B inflam inh 14 and DRD3 antagonist -28.
CC(=O)Nc1cccc(-c2ccnc3c2CC(C(=O)NCc2cccs2)O3)c1 (centres undefined) was read as ClpP mod -21%, DT40 TDP1 no CPT 0.65µM*, DT40 TDP1 CPT 0.92µM*, D3 ag -12, IL-1B inflam inh 47 and DRD3 antagonist -78*.
For COC(=O)C1C(O)CC[C@@H]2CN3CCc4c([nH]c5ccccc45)C3C[C@@H]12 (some centres undefined) the results were DT40 TDP1 no CPT 0% and DT40 TDP1 CPT 13%.
`CC1(C)Oc2ccc3ccc(=O)oc3c2/C(=C/NNC(N)=O)C1=O` gave ClpP mod 8%, DT40 TDP1 no CPT inconclusive, DT40 TDP1 CPT 8%, D3 ag -35, IL-1B inflam inh -2 and DRD3 antagonist -111*.
`CC(=O)c1ccc(N(CC(=O)NC2CCCC2)C(=O)CNC(=O)c2cccs2)cc1` gave DT40 TDP1 no CPT -2%, DT40 TDP1 CPT -8%, D3 ag 4, IL-1B inflam inh -14 and DRD3 antagonist 11.
COc1ccc(Cl)cc1NC(=O)Cn1cnc2sc(C)c(S(=O)(=O)N3CCN(c4ccccc4OC)CC3)c2c1=O was read as ClpP mod 0%, DT40 TDP1 no CPT 7.3µM*, DT40 TDP1 CPT 7.3µM* and D3 ag 3.

From PubChem BioAssay
